Screening results deposited in PubChem BioAssay by Pan Lab, Icahn School of Medicine at Mount Sinai.
Only a selection was taken, and hits are over-represented in it overall.
ROC1-CUL1 inh: human ROC1-CUL1 E3 ligase inhibition; in vitro K48 di-Ub FRET, acceptor:donor ratio, 45 min; 140,000 tested, 0.6% active; inhibition, % at 10 µM; AID 1347404; in the data active = inhibition above about 25%
An asterisk follows results filed as active.

SMILES	ROC1-CUL1 inh
CCOC(=O)C1(C(=O)OCC)OC(c2ccccc2)OC1c1ccccc1 (stereo unspecified)	-0.7
O=C(/C=C/c1ccco1)CC1(O)C(=O)N(Cc2ccccc2Cl)c2ccccc21 (stereo unspecified)	5.2
CC1=NC2=NC(=O)/C(=C/c3ccc(Br)cc3)N2C(=O)C1	79.2*
Cc1cccc(/C=C2/C(=N)N3N=C(c4ccccc4Cl)SC3=NC2=O)c1	4.6
O=C1SC(SCc2ccccc2Cl)=N/C1=C\c1ccco1	-4.6
O=C1NN(c2cccc(Br)c2)C(=O)/C1=C\c1ccc(-c2ccc(C(=O)O)cc2)o1	60.2*
O=C(Nc1nc2n(n1)C(c1ccc(F)cc1)CC(c1ccccc1)=N2)c1cccc([N+](=O)[O-])c1 (stereo unspecified)	0.2
CCCCC1(C)OC(=O)C(=Cc2ccc3c(c2)OCO3)C(=O)O1 (stereo unspecified)	-4.8
CC1(C)OC(=O)C(=Cc2ccc(Nc3cc(C(F)(F)F)cc(C(F)(F)F)c3)o2)C(=O)O1	87.9*
Cc1cc(C)cc(NC(=O)c2sc3nc(-c4cc5ccccc5oc4=O)[nH]c(=O)c3c2C)c1	5.2
Cc1[nH]c2ccccc2c1/C=N/NC(=O)c1cc(-c2ccc(OC(C)C)cc2)n[nH]1	-5.6
COc1cccc(N2CC(NC(=O)/C=C\c3ccc(OC)c(OC)c3)CC2=O)c1 (stereo unspecified)	-12.7
O=C(O)c1cc(S(=O)(=O)O)cc(Nc2c3ccccc3nc3ccccc23)c1O	-7.5
Cc1ccc2c(c1)C(=O)CC(CSc1nnc(NC(=O)COc3ccc(F)cc3)s1)=N2	-2.4
COc1cc(C(c2c(C)[nH][nH]c2=O)c2c(C)[nH][nH]c2=O)ccc1OC(=O)c1cccc(C)c1	9.1
O=C(CSc1nc(-c2ccc(F)cc2)nc2c1Cc1ccccc1O2)Nc1cccc(C(=O)O)c1	25.2*
O=C1NC(=S)N(c2cccc(F)c2)C(=O)/C1=C/c1ccc(N2CCCC2)o1	26.1*
O=C(O)c1ccc(N2N=C(c3ccccc3)/C(=C/c3ccccc3)C2=O)cc1	7.0
O=C(O)CSc1ccc(Cl)cc1	1.3
O=C(Cc1ccccc1Cl)N1CCN(c2ncccn2)CC1	9.3
COc1ccc(/C=C2/C(=O)NC(=S)N(c3ccccc3)C2=O)cc1C(=O)O	2.4
Cc1ccc(OCCCOc2cccc(/C=C3\C(=O)NN(c4ccccc4)C3=O)c2)cc1	25.5*
COc1cccc(/C=C2/C(=O)NN(c3ccc(C)cc3)C2=O)c1	-1.6
C/C(=N/NS(=O)(=O)c1ccc(Br)cc1)c1cccc(NC(=O)C2CCCCC2)c1	10.8
COc1ccccc1NC(=O)CSc1ncc2c(n1)-c1cc(Cl)ccc1N(C)S2(=O)=O	-8.1
SMILES	ROC1-CUL1 inh
CCS(=O)(=O)Nc1ccc(Br)cc1	-1.5
Cc1ccc(C(=O)NCC(C)C)cc1NS(C)(=O)=O	16.6
N=C1/C(=C/c2ccc(-c3ccccc3)o2)C(=O)N=C2SC(C(F)(F)F)=NN12	60.0*
CCOC(=O)c1ccccc1NC(=O)/C=C/c1ccc(Br)cc1	-3.6
C1=C(CCNCc2ccccn2)CCCC1	5.5
O=C(O)/C=C\C(=O)Nc1ccccc1C(=O)Nc1ccc(F)cc1	-6.6
Cc1cc(C(=O)O)ccc1NC(=O)c1ccc(NC(=O)C2CC2)cc1	9.2
CN(C(=O)c1cc2nc(-c3ccccc3)cc(-c3ccccc3)n2n1)c1ccc(OC(F)(F)F)cc1	-0.3
CC1=C(C#N)c2nc(N)c(C#N)c(C)c2/C1=C\c1cccc(F)c1	-3.9
CSc1ccc(C(=O)/C=C/c2ccccc2)cc1	2.8
CCOc1ccccc1/C=C1\C(=O)NN(c2ccc(C)c(C)c2)C1=O	46.8*
O=C1NC(=O)C(=Cc2cc(O)c(O)c(Br)c2)C(=O)N1	49.3*
O=C(Nc1ccccc1Cl)c1ccc(CN2CCCC2)cc1	2.6
O=C1NN(c2cccc(F)c2)C(=O)/C1=C\c1ccccc1	-1.7
O=C1CSC2=NC3=C(CCC/C3=C\c3ccc(Br)cc3)C(c3ccc(Br)cc3)N12 (stereo unspecified)	11.1
O=C(CN1CCN(c2cc(Cl)cc3ncccc23)CC1)c1ccc(O)c(O)c1	83.6*
Nc1ccc(/C=C\c2ccc(-n3nc4ccc5c(S(=O)(=O)O)cccc5c4n3)cc2S(=O)(=O)O)c(S(=O)(=O)O)c1	67.8*
CCCCCCOc1ccc(/C(CCCCC/C(=N\O)c2ccc(OCCCCCC)cc2)=N\O)cc1	-2.9
CN1CC=C2C(C#N)C(=N)C(C#N)(C#N)C(c3ccc(Br)s3)C2C1 (stereo unspecified)	44.8*
COc1cc(/C=C2\C(=O)NC(=S)N(c3ccccc3F)C2=O)c(Br)cc1O	10.6
Cc1ccccc1NC(=O)CN1C(=O)S/C(=C\c2cccn2-c2cccc(C(=O)O)c2)C1=O	51.2*
CCC1=C(C#N)C(=S)N=C2CCCC21 (stereo unspecified)	-2.4
Cc1ccc(N2C(=O)CSC23C(=O)Nc2ccc(C)cc23)cc1 (stereo unspecified)	94.3*
COc1c(Cl)ccc(S(=O)(=O)N2CCOCC2)c1Cl	-4.9
CCOC(=O)c1c(C)n(-c2ccccc2)c(C)nc1=S	10.9
SMILES	ROC1-CUL1 inh
CCOC(=O)C1(C/C=C/c2ccccc2)CCCN(C(=O)Cn2cncn2)C1 (stereo unspecified)	7.3
CCOc1ccc(/C=C2\C(=O)NC(=S)N(c3cccc(C)c3C)C2=O)cc1	-1.4
O=C1NN(c2ccc(I)cc2)C(=O)/C1=C\c1cccc(I)c1	4.1
O=C(O)c1cccc(N2C(=O)/C(=C/c3ccc4c(c3)OCO4)SC2=S)c1	-1.6
COc1cc(/C=C2\SC(=O)N(CC(=O)Nc3ccc(F)cc3)C2=O)ccc1OC(C)C	3.6
COc1cc(OC)cc(N2C(=O)CSC23C(=O)Nc2ccccc23)c1 (stereo unspecified)	1.8
c1ccc(CCC2CCCN(C3CCN(Cc4cccnc4)CC3)C2)cc1 (stereo unspecified)	1.5
COc1ccc(CNCCC(C)C)c(OCC(O)CN2CCN(C)CC2)c1 (stereo unspecified)	-1.2
CCN1CC=C2C(C#N)C(=N)C(C#N)(C#N)C(c3cc(OC)c(OC)c(OC)c3)C2C1 (stereo unspecified)	-1.3
COCCN1CCCC2(CCN(Cc3c(F)cccc3Cl)C2)C1=O (stereo unspecified)	2.0
N#CC(C=Nc1ccccc1I)c1nc(-c2cc3ccccc3oc2=O)cs1 (stereo unspecified)	5.4
O=C(Nc1ccccc1C(F)(F)F)c1nc2nc(-c3cccs3)cc(C(F)(F)F)n2n1	-10.0
c1ccc(C(c2ccccc2)N2CCN(c3nc(N4CCCCCC4)nc4c3cnn4-c3ccccc3)CC2)cc1	6.2
COc1ccc(N2C(=O)/C(=C/c3cccn3C(C)(C)C)C(=O)NC2=S)cc1	15.7
COc1ccc(/C=C2\SC(=S)N(C3CCCCC3)C2=O)cc1O	-5.0
CC(C)CCN(C)c1ccc(/C=C2/C(=O)NN(c3ccc(Br)cc3)C2=O)cc1	-0.2
CN(C)c1ccc(Nc2ncnc3c2oc2ccccc23)cc1	1.2
CCN(CC1CCN(C2CCN(C)CC2)CC1)C(=O)c1cc(C)[nH]n1	25.8*
O=c1cc(CC2CCOCC2)nc2nc[nH]n12	-8.8
COc1cc(NC(=O)CSc2nc(-c3ccc(C)cc3)nc3c2Cc2ccccc2O3)cc(OC)c1	5.0
Cc1cc(C)cc(N2C(=O)/C(=C/c3cn(CC(=O)N4CCC(C)CC4)c4ccccc34)C(=O)NC2=S)c1	-5.7
CC1(C)OC2Cc3ccccc3CC2O1 (stereo unspecified)	-4.8
O=C1C(=O)C(C(=O)/C=C/c2cccc(Cl)c2)C=C(Br)C=C1Br (stereo unspecified)	87.0*
CCCc1[nH]nc2c1C(c1ccsc1C)C(C#N)C(=N)O2 (stereo unspecified)	1.5
